# According to PubChem BioAssay (EPA / NIEHS):
# Values joined by “and” are separate entries in the source; they are usually repeats but may differ in a detail not shown here. Equal values may be shown once. Inconclusive results are not listed. Some compounds were tested as several samples or in several runs, with calls that do not always agree. Active and inactive are the calls of the source. How the source made its calls, unless noted: active means hit-call score of the fitted dose curve at least 0.9, where 1 is the maximum; inactive means score below 0.9.
# Tests used:
# [1] = read-out: TIMP metallopeptidase inhibitor 2 (TIMP2), TIMP2 (gene 7077); assay: BSK_hDFCGF_TIMP2: BioMAP Diversity Plus: hDFCGF Assay for TIMP metallopeptidase inhibitor 2 (TIMP2) Biomarker Activity (AID 2284289); details: primary human foreskin fibroblasts
# Outline: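 Primary human foreskin fibroblasts in the hDFCGF system, dosed for 24 h; TIMP-2 level measured by ELISA, fitted in the positive direction against DMSO; cytotoxicity checked in parallel by sulforhodamine B total protein staining.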
# [2] = read-out: Interleukin-1 alpha (IL1a), IL1A (gene 3552); assay: BSK_IMphg_IL1a: BioMAP Diversity Plus: IMphg Assay for Interleukin-1 alpha (IL1a) Biomarker Activity (AID 2284290); details: primary human endothelial cells with macrophages
# Outline: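 IL-1α is quantified by ELISA at 24 h in the endothelial/macrophage IMphg co-culture, with gain of signal fitted relative to DMSO. Parallel SRB total-protein staining flags overt toxicity.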
# [3] = read-out: E-selectin (Homo sapiens) (UniProt P16581); assay: BSK_IMphg_ESelectin: BioMAP Diversity Plus: IMphg Assay for Eselectin Biomarker Activity (AID 2284291); details: primary human endothelial cells with macrophages
# Outline: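 Analysed against DMSO baseline in the positive fitting direction, this endpoint is an ELISA read of E-selectin. It comes from human venular endothelial cells co-cultured with macrophages, sampled 24 h post-dose.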
# [4] = read-out: Thrombomodulin, THBD (gene 7056); assay: BSK_LPS_Thrombomodulin: BioMAP Diversity Plus: LPS Assay for Thrombomodulin Biomarker Activity (AID 2284296); details: primary human HUVEC with PBMC
# Outline: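 Thrombomodulin on the surface of LPS-activated endothelial/PBMC co-cultures was quantified by ELISA at 24 hours post-dosing, with DMSO as baseline. Parallel SRB total-protein staining flagged overt cytotoxicity.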
# CD69, CD69 (gene 969) = assay: BSK_LPS_CD69: BioMAP Diversity Plus: LPS Assay for CD69 Biomarker Activity (AID 2284303); details: primary human HUVEC with PBMC
# Outline: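 CD69 surface levels were read by ELISA after 24 h chemical treatment of an LPS-stimulated HUVEC plus PBMC co-culture; positive-direction fit against DMSO vehicle.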
# [5] = VALA_TUBHUV_Agonist_CellCount: Viability Assessment in the VALA Sciences human Umbilical Vein Endothelial Tubule Formation (TUBHUV) Agonism Assay (AID 2284309; active means hit-call score of the fitted dose curve at least 0.9, where 1 is the maximum)
# Outline: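 Viability endpoint by fluorescent imaging of fixed nuclear/CD31-stained HUVEC–HDF co-cultures. Readout is cell count, fitted upward against 0.1% DMSO. Compound exposure was 72 h in 10 ng/ml VEGF, after 3-day co-culture priming.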
# [6] = VALA_TUBHUV_Antagonist_CellCount: Viability Assessment in the VALA Sciences human Umbilical Vein Endothelial Tubule Formation (TUBHUV) Antagonism Assay (AID 2284310; active means hit-call score of the fitted dose curve at least 0.9, where 1 is the maximum)
# Outline: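 Read-out is imaged cell count after nuclear and CD31 staining, fitted against 0.1% DMSO vehicle. Compounds were added for 3 days, in 10 ng/ml VEGF assay medium, to HUVEC–HDF co-cultures pre-grown 3 days.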
# [7] = VALA_MIGHUV2_Bcatenin: VALA Sciences human Umbilical Vein Endothelial Cell Migration (MIGHUV) Assay, Nuclear Translocation of beta-Catenin after Recovery (AID 2284315; active means hit-call score of the fitted dose curve at least 0.9, where 1 is the maximum)
# Outline: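 Nuclear beta-catenin imaged by immunofluorescence with Hoechst counterstain in fixed HUVEC, 24 h after scratch wounding and chemical addition. Six-point concentration-response in triplicate; activity scored as signal increase over 0.1% DMSO vehicle.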
# [8] = IUF_NPC2c_oligodendrocyte_migration_120hr: Leibniz Research Institute for Environmental Medicine (IUF) 120-hour Neural Progenitor Cell Migration Assay for Oligodendrocyte Migration (NPC2c) (AID 2284297);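 further: O4-positive oligodendrocyte migration distance divided by radial glia migration distance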
# Outline: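 hNPC spheres (GW 16-19 cortex), PDL/laminin, DMEM/F12 3:1 + 1% N2, 37C. Dosing day 0–5, half feed day 3, DMSO ≤0.1%. Fixed 120 h; O4 ICC + Hoechst, HCI. Readout: mean oligodendrocyte distance from sphere edge / radial glia distance.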
# [9] = IUF_NPC2a_radial_glia_migration_120hr: Leibniz Research Institute for Environmental Medicine (IUF) 120-hour Neural Progenitor Cell Migration Assay for Radial Glia Migration (NPC2a) (AID 2284298)
# Outline: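 Hoechst-stained nuclei imaged at 120 h; algorithm maps sphere core by densest nuclei, sets migration edge at density threshold, gives radial glia migration distance (um) per well vs DMSO. hNPC spheres (0.3 mm), PDL/laminin, DMEM/F12 3:1 + 1% N2.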
# [10] = IUF_NPC2a_radial_glia_migration_72hr: Leibniz Research Institute for Environmental Medicine (IUF) 72-hour Neural Progenitor Cell Migration Assay for Radial Glia Migration (NPC2a) (AID 2284299)
# Outline: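 Readout: mean of four manual brightfield measurements of radial glia migration distance (um) at 72 h. hNPC spheres (0.3 mm) exposed to 7 compound concentrations plus solvent control on PDL/laminin, 37C, 5% CO2; activity fitted relative to DMSO.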
# [11] = IUF_NPC2b_neuronal_migration_120hr: Leibniz Research Institute for Environmental Medicine (IUF) 120-hour Neural Progenitor Cell Migration Assay for Neuron Migration (NPC2b) (AID 2284300)
# Outline: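 hNPC spheres, PDL/laminin, DMEM:F12 3:1 + 1% N2, 37C/5% CO2; 7 concentrations + solvent control (DMSO ≤0.1%), 5 d exposure, half-feed day 3. Fix 120 h, TUBB3 ICC, HCI: mean neuron migration distance ÷ glia distance.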
# [12] = IUF_NPC3_neuronal_differentiation_120hr: Leibniz Research Institute for Environmental Medicine (IUF) 120-hour Neuronal Differentiation Assay (NPC3) (AID 2284301)
# Outline: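 Value is percent TUBB3-positive neurons among Hoechst-stained nuclei in the migration area, scored by trained CNN after 120 h differentiation. Primary hNPC spheres on poly-D-lysine/laminin, N2 medium, continuous dosing from day 0, half-refeed day 3; DMSO reference.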
# [13] = IUF_NPC4_neurite_length_120hr: Leibniz Research Institute for Environmental Medicine (IUF) 120-hour Neuronal Morphology Assay for Neurite Length (NPC4) (AID 2284302)
# Outline: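 Neurite length, the mean in um across TUBB3-stained neurons, is derived by skeletonization of high-content images after 120 h differentiation. Compound exposure, 7 concentrations plus solvent control, ran from plating of hNPC spheres on poly-D-lysine/laminin, with medium half-replaced on day 3.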
# [14] = IUF_NPC5_oligodendrocyte_differentiation_120hr: Leibniz Research Institute for Environmental Medicine (IUF) 120-hour Oligodendrocyte Differentiation Assay (NPC5) (AID 2284304; active means hit-call score of the fitted dose curve at least 0.9, where 1 is the maximum;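 further: primary human fetal neural progenitor spheres plated to migrate and differentiate; share of O4-positive cells among Hoechst nuclei found by CNN image analysis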)
# Outline: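 hNPC spheres, fetal cortex GW 16-19; PDL/laminin, DMEM:F12 3:1 + 1% N2, 37C/5% CO2; 7 concentrations + solvent control, 5 d exposure, half-change day 3. Readout: %O4+ of Hoechst+ nuclei in migration area, CNN classification; DMSO baseline.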
# [15] = IUF_NPC4_neurite_area_120hr: Leibniz Research Institute for Environmental Medicine (IUF) 120-hour Neuronal Morphology Assay for Neurite Area (NPC4) (AID 2284305; active means hit-call score of the fitted dose curve at least 0.9, where 1 is the maximum)
# Outline: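 Neurite area (pixels, nuclei excluded) of TUBB3-positive neurons from hNPC spheres differentiating 5 days under continuous exposure at 37 C, 5% CO2. High-content imaging; loss of signal versus DMSO control across 7 concentrations.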
# [16] = IUF_NPC2-5_cytotoxicity_72hr: Cytotoxicity Assessment at 72 hours in the Leibniz Research Institute for Environmental Medicine (IUF) Neural Progenitor Cell Migration and Differentiation Assay for Cytotoxicity (NPC2-5) (AID 2284306; active means hit-call score of the fitted dose curve at least 0.9, where 1 is the maximum;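 further: LDH release into supernatant measured by resorufin fluorescence marking membrane damage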)
# Outline: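 Membrane-integrity cytotoxicity at 72 h, read as LDH-driven resorufin fluorescence in supernatant. hNPC spheres from fetal cortex differentiate on coated plates in N2 medium, 37C, 5% CO2; seven serial compound concentrations plus solvent control (DMSO ≤0.1%).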
# [17] = IUF_NPC2-5_cytotoxicity_120hr: Cytotoxicity Assessment at 120 hours in the Leibniz Research Institute for Environmental Medicine (IUF) Neural Progenitor Cell Migration and Differentiation Assay (NPC2-5) (AID 2284307; active means hit-call score of the fitted dose curve at least 0.9, where 1 is the maximum;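 on AC50: LDH released into supernatant as membrane damage marker via resorufin fluorescence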)
# Outline: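 hNPC spheres on PDL/laminin, N2 medium, 37C; 7 concs + solvent control, DMSO ≤0.1%; 5-day exposure, half medium changed day 3. LDH in supernatant at 120 h, resazurin→resorufin fluorescence, gain-of-signal.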
# [18] = IUF_NPC2-5_cell_number_120hr: Cell Number Assessment at 120 hours in the Leibniz Research Institute for Environmental Medicine (IUF) Neural Progenitor Cell Migration and Differentiation Assay (NPC2-5) (AID 2284308);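 further: count of Hoechst-stained nuclei in migration zone around plated human neural progenitor spheres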
# Outline: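 Hoechst-stained nuclei within the migration area were counted by automated high content imaging after 120 h. Single hNPC spheres differentiated on poly-D-lysine/laminin in DMEM/F12 (3:1) with 1% N2, compound present throughout, DMSO ≤0.1%.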
# [19] = IUF_NPC2-5_viability_120hr: Viability Assessment at 120 hours in the Leibniz Research Institute for Environmental Medicine (IUF) Neural Progenitor Cell Migration and Differentiation Assay (NPC2-5) (AID 2284312)
# Outline: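 Alamar blue resorufin fluorescence read after 5 days of differentiation, with compound present from day 0 and replenished at day 3. Primary hNPC spheres on laminin-coated plates, 37C; seven concentrations plus solvent control, fitted against DMSO.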
# Sequence of E-selectin (Homo sapiens) (P16581 whole entry, looked up): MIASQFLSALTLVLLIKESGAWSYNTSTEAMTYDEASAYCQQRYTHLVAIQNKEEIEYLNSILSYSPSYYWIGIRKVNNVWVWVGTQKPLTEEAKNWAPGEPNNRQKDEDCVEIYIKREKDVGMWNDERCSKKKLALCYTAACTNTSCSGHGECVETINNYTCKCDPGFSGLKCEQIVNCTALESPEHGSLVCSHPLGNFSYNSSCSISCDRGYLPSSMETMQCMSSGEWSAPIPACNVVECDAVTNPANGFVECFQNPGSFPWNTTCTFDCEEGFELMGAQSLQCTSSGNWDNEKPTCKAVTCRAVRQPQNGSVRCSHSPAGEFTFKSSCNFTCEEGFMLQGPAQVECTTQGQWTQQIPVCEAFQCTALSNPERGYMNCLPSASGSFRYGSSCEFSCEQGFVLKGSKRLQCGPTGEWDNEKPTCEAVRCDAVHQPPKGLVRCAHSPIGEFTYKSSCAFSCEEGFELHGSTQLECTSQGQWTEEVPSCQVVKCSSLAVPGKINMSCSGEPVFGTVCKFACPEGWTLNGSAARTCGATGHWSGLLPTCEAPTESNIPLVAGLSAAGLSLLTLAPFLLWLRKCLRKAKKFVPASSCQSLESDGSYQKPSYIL
smiles,measurement,setting,value
CC(O)C(F)(F)C(F)(F)F (centres undefined),outcome,[1],inactive
same,outcome,[2],inactive
same,outcome,[3],inactive
same,outcome,[4],inactive
same,outcome,"CD69, CD69 (gene 969)",inactive
Cc1ccc(N)cc1N,outcome,[5],inactive
same,outcome,[6],inactive
same,outcome,[7],inactive
O=S(=O)(F)C(F)(F)C(F)(F)C(F)(F)C(F)(F)C(F)(F)C(F)(F)C(F)(F)C(F)(F)F,outcome,[1],inactive
same,outcome,[2],inactive
same,outcome,[3],inactive
same,outcome,[4],inactive
same,outcome,"CD69, CD69 (gene 969)",inactive
CC(C)(C)c1ccccc1OP(=O)(Oc1ccccc1)Oc1ccccc1,outcome,[8],inactive
same,AC50,[9],10000 nM (active)
same,outcome,[10],inactive
same,outcome,[11],inactive
same,outcome,[12],inactive
same,outcome,[13],inactive
same,AC50,[14],4350 nM (active)
same,outcome,[15],inactive
same,outcome,[16],inactive
same,AC50,[17],1980 nM (active)
same,outcome,[18],inactive
same,outcome,[19],inactive
O=C(O)C(F)(F)OC(F)(F)C(F)(F)OC(F)(F)F,outcome,[1],inactive
same,outcome,[2],inactive
same,outcome,[3],inactive
same,outcome,[4],inactive
same,outcome,"CD69, CD69 (gene 969)",inactive
O=C(O)C(F)(F)C(F)(F)C(=O)O,outcome,[1],inactive
same,outcome,[2],inactive
same,outcome,[3],inactive
same,outcome,[4],inactive
same,outcome,"CD69, CD69 (gene 969)",inactive
CCCCC(CC)COP(=O)(Oc1ccccc1)Oc1ccccc1 (centres undefined),outcome,[8],inactive
same,outcome,[9],inactive
same,outcome,[10],inactive
same,outcome,[11],inactive
same,outcome,[12],inactive
same,outcome,[13],inactive
same,outcome,[14],inactive
same,outcome,[15],inactive
same,outcome,[16],inactive
same,outcome,[17],inactive
same,outcome,[18],inactive
same,outcome,[19],inactive
O=C(O)C(F)(OC(F)(F)C(F)(F)C(F)(F)F)C(F)(F)F (centres undefined),outcome,[1],inactive
same,AC50,[2],220 nM (active)
same,outcome,[2],inactive
same,outcome,[3],inactive
same,outcome,[4],inactive
same,outcome,[8],inactive
same,outcome,[9],inactive
same,outcome,[10],inactive
same,outcome,[11],inactive
same,outcome,[12],inactive
same,AC50,[13],342 nM (active)
same,outcome,"CD69, CD69 (gene 969)",inactive
same,outcome,[14],inactive
same,AC50,[15],338 nM (active)
same,outcome,[16],inactive
same,outcome,[17],inactive
same,outcome,[18],inactive
same,outcome,[19],inactive
O=S1(=O)OCC2C(CO1)C1(Cl)C(Cl)=C(Cl)C2(Cl)C1(Cl)Cl (centres undefined),outcome,[8],inactive
same,outcome,[9],inactive
same,outcome,[10],inactive
same,outcome,[11],inactive
same,outcome,[12],inactive
same,outcome,[13],inactive
same,AC50,[14],403 nM (active)
same,outcome,[15],inactive
same,outcome,[16],inactive
same,outcome,[17],inactive
same,outcome,[18],inactive
same,outcome,[19],inactive
NC(=O)C(F)(F)C(F)(F)F,outcome,[1],inactive
same,outcome,[2],inactive
same,outcome,[3],inactive
same,outcome,[4],inactive
same,outcome,"CD69, CD69 (gene 969)",inactive
C=CC(=O)OCC(F)(F)C(F)F,AC50,[1],5.95 µM (active) and 20.8 µM (active)
same,outcome,[2],inactive
same,AC50,[3],44600 nM (active)
same,outcome,[3],inactive
same,AC50,[4],30 µM (active) and 39 µM (active)
same,AC50,"CD69, CD69 (gene 969)",43800 nM (active)
same,outcome,"CD69, CD69 (gene 969)",inactive
O=C(O)C=CC(F)(C(F)(F)F)C(F)(F)F,outcome,[1],inactive
same,outcome,[2],inactive
same,outcome,[3],inactive
same,outcome,[4],inactive
same,outcome,"CD69, CD69 (gene 969)",inactive
